Source: PubChem (National Center for Advancing Translational Sciences (NCATS))
ELG1 genotoxic = qHTS screen for small molecules that induce genotoxicity in human embryonic kidney (HEK293T) cells expressing luciferase-tagged ELG1. HEK293T ELG1-luciferase reporter, luminescence, 16 h. AID 504466, 2011. 330,000 tested, 1.3% active. Potency, µM (series often up to 46 µM), for inactives: at the highest dose activity change, positive = activation, usual class: activators; note: % of control where 0% means no effect; nearly all actives have a fitted effect of over 60% in size
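Genotoxicity was scored as increased ELG1-luciferase reporter signal, measured by ONE-Glo luminescence (30 min, room temperature). Compound or vehicle exposure of the HEK293T reporter cells lasted 16 hr at 37°C.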
FLuc modulator = qHTS profiling assay for firefly luciferase inhibitor/activator using purifed enzyme and Km concentrations of substrates (counterscreen for miR-21 project); 360,000 tested, 6.9% active; Potency, µM (titrated, usually from 57.5 µM), for the others: at the top dose activity change, negative = inhibition, most hits filed as inhibitors; purified FLuc, Km substrates, luminescence inhibition; Luciferin 4-monooxygenase (Photinus pyralis), P08659;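 note: plate controls were vehicle for no effect and reference inhibitor for full effect; nearly all actives have a fitted effect of over 55% in size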
Target sequence (P08659 whole entry, looked up): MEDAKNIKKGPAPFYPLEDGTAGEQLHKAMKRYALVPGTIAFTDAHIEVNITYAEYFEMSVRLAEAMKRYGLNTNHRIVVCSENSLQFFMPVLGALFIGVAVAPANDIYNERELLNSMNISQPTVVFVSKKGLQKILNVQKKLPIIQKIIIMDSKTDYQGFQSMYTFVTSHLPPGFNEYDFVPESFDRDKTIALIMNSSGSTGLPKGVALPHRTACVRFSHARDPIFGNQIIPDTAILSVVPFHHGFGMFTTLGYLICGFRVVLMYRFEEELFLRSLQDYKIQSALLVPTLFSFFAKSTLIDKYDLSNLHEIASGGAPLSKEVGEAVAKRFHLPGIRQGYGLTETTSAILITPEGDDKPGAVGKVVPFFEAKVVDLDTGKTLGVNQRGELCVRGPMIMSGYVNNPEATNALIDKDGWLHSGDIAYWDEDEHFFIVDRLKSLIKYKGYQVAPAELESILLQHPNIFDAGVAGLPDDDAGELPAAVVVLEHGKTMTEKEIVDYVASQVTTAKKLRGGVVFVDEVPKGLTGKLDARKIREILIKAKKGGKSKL
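Biochemical qHTS of compounds, final roughly 60 µM downward over six points, against 10 nM purified firefly luciferase using Km concentrations of substrates (10 uM D-luciferin, 10 uM ATP) in Tris acetate pH 7.5 buffer; luminescence output.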
Rab9 prom act = qHTS Assay for Rab9 Promoter Activators; Huh7 Rab9 promoter-luciferase reporter, luminescence, 24 h; Potency, µM (top dose mostly 9.22 µM), for inactives: at the top dose activation, negative = inhibition, actives largely listed as activators; 320,000 tested, 2.8% active; AID 485297, 2010; note: % of control where 0% means no effect; nearly all actives have a fitted effect of over 60% in size
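Rab9 promoter-driven luciferase in stably transfected Huh7 cells; 1500 cells/well rested 2 h, exposed to compound in DMSO for 24 h at 37 °C, 5% CO2. Luminescence read 10 min after adding luciferase reagent at ambient temperature.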
ELG1 repair inh = qHTS screen for small molecules that inhibit ELG1-dependent DNA repair in human embryonic kidney (HEK293T) cells expressing luciferase-tagged ELG1. HEK293T ELG1-luciferase reporter, luminescence, 16 h; DNA damage induced by 5-fluorouridine. Potency, µM (titrated, usually from 46.1 µM), inactives show top-dose activity change, negative = inhibition, actives largely listed as inhibitors. 330,000 tested, 2.3% active. AID 504467, 2011; note: % is set by controls: 0 for no effect and ±100 for the full control effect; nearly all actives have a fitted effect of over 55% in size
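Luminescence from the luciferase reporter, measured 30 min after ONE-Glo reagent at room temperature, was the read-out. Beforehand, 2,000 cells per well were exposed for 16 hr at 37 °C to 5-fluorouridine together with compound or vehicle.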
SMN2 splice up = qHTS Assay for Enhancers of SMN2 Splice Variant Expression. HEK293 SMN2-luciferase splicing reporter, luminescence, 30-36 h. Potency, µM (doses to about 46.1 µM), inactives show at the highest dose activity change, positive = activation, hits mostly activators. 210,000 tested, 2.8% active; note: % of control where 0% means no effect; nearly all actives have a fitted effect of over 55% in size
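HEK293 cells carry an SMN2 […]–luciferase reporter in which exon 7 inclusion puts luciferase in frame. Cells were plated 10-12 h before compound addition, then incubated 30-36 h at 37C. ONE-Glo luminescence was read; sodium butyrate at 4.5 mM final served as control.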
NPC1 promoter act = qHTS Assay for NPC1 Promoter Activators. Huh7 NPC1 promoter luciferase reporter, 24 h. Potency, µM (top dose mostly 9.22 µM), for the others: at the highest dose activation, most hits filed as activators. AID 485313, 2010. 320,000 tested, 2.4% active; note: % of control where 0% means no effect; nearly all actives have a fitted effect of over 60% in size
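Cells: Huh7 expressing luciferase under the NPC1 promoter, 1500/well. Seeded 2 h, compound added, incubated 24 h at 37 °C. Luciferase reagent, 10 min ambient, then luminescence.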
* marks the source's active call; other numbers are inactive results; u = inconclusive; x = no result given; [ ] = another dose, or the depositor's remark. Sampled rows, rich in hits. Any-hit rate of the full collection: about 9.3%. Calls come from the whole dose curve; as a rule, active = well fitted curve in the direction sought with a large enough effect; inconclusive = small, poorly fitted or top-dose-only effect, or another doubt; inactive = no such curve, though single readings can be large; an effect the other way counts as inactive or inconclusive. Potency is the fitted concentration of half-maximal effect.

SMILES	ELG1 genotoxic	FLuc modulator	Rab9 prom act	ELG1 repair inh	SMN2 splice up	NPC1 promoter act
CN1CCN(CC(=O)Nc2nc(-c3ccccc3)cs2)CC1	2.0%	-17.6%	-2.1%	u	-1.9%	-4.1%
Cc1ccc(O)c(/C=N/NC(=O)C2=NNC(c3ccccc3)(c3ccccc3)C2)c1	u	u	-30.6%	u	-66.0%	-26.8%
CN1CCN(c2ccccc2NC(=O)c2cccc(OCc3ccccc3)c2)CC1	-23.5%	2.3%	-6.5%	20.6µM*	22.3%	-7.0%
COc1ccc(-c2ccc(SCC(=O)N3CCOCC3)nn2)cc1	4.5%	10.7µM*	0.2%	u	9.1%	20.2%
COc1cccc(C(=O)Nc2nnc(SCC(=O)NC3CCCC3)s2)c1	u	2.69µM*	u	u	x	u
Cc1cc(C)n(-c2ncccc2[N+](=O)[O-])n1	-0.2%	0.9%	-4.7%	4.5%	x	-0.3%
COc1ccccc1NC(=O)N1CCC(C(=O)c2ccc(F)cc2)CC1	-1.7%	-1.1%	10.5%	u	-2.2%	-0.7%
CC(=O)Nc1ccc(NCN2C(=O)C3C4CCC(C4)C3C2=O)cc1 (centres undefined)	1.6%	-1.8%	-7.0%	-2.6%	2.6%	-0.2%
CCOC(=O)C1CCN(C(=O)CCS(=O)(=O)c2cc3c(cc2Cl)NC(=O)CO3)CC1	x	-2.9%	x	x	x	x
CN(CC(=O)Nc1ccc(F)cc1)C(=O)c1cccc(S(=O)(=O)N2CCN(c3ccc(F)cc3)CC2)c1	19.3%	-18.8%	-7.6%	u	x	-0.9%
CCc1ccc(OC(=O)Nc2ccccc2)cc1	9.3%	9.53µM*	u	22.7%	x	-2.4%
COc1ccc(C2CC(c3ccccc3)=NN2C(=O)COC(=O)c2cccc(S(=O)(=O)N(C)C)c2)cc1 (centres undefined)	4.6%	-1.5%	1.9%	u	6.2%	0.6%
O=C(O)c1ccccc1C(=O)Nc1ccc(Oc2cccc3ccccc23)cc1	-10.5%	23.9µM*	-1.9%	1.4%	-7.8%	-3.3%
COc1ccc(CCN2C(=O)CSC2=S)cc1OC	-15.6%	-15.0%	-23.9%	u	x	-18.9%
CCN(CC(=O)Nc1ccccc1OC)C(=O)c1cc(-c2ccccc2)nn1-c1ccccc1	-6.4%	-0.7%	-0.5%	u	x	0.7%
C=CCN(c1ccccc1OC)S(=O)(=O)c1cccc(C(=O)NC2=NCCS2)c1	-17.9%	x	x	23.1µM*	x	x
CCn1c2ccccc2c2cc(CN3CCN(S(=O)(=O)CC)CC3)ccc21	-1.1%	-1.7%	-10.3%	-19.6%	-40.9%	-8.3%
COc1ccc(OC)c(-c2csc(NC(=O)c3ccc4c(c3)OCO4)n2)c1	-2.9%	4.78µM*	3.7%	-15.1%	u	17.3%
O=C(Nc1ccc(Cl)cc1)C1=Cc2ccccc2OC1	1.46µM*	1.9µM*	0.562µM*	u	22.4µM*	3.16µM*
Cc1ccnc(NC(=O)COC(=O)c2ccc(F)cc2F)n1	-1.0%	-1.0%	-0.8%	2.2%	x	0.4%
COc1ccccc1C(=O)ON=C1c2ccccc2-c2ccccc21	-7.6%	21.3µM*	-5.1%	u	-13.0%	4.3%
COc1ccc(C(=O)CSc2ccccc2C(=O)O)cc1	18.6%	9.53µM*	u	u	11.2µM*	2.24µM*
Cc1ccc(/C=N/OC(=O)c2nn(C)cc2Cl)cc1	8.1%	1.35µM*	10.7%	u	-6.0%	-1.8%
COc1ccc(Cn2c(SCC#N)nc3ccc(N4CCOCC4)cc3c2=O)cc1	u	u	3.55µM*	u	u	3.55µM*
CCN(CC)c1ccc(CNc2ccc3c(c2)ncn3CC)cc1	3.3%	-5.0%	2.2%	1.3%	x	1.2%
SMILES	ELG1 genotoxic	FLuc modulator	Rab9 prom act	ELG1 repair inh	SMN2 splice up	NPC1 promoter act
Cc1csc(NC(=O)C2CCCC2)n1	u	-25.0%	22.7%	u	27.6%	18.3%
COc1cc2nc(CN3CCN(S(=O)(=O)c4c(F)cccc4F)CC3)[nH]c(=O)c2cc1OC	-4.0%	4.4%	0.3%	5.8µM*	x	0.8%
COc1ccc(Cc2nnc(NC(=O)c3ccc(OC)c(OC)c3)s2)cc1	-0.1%	-0.4%	-2.4%	-17.7%	x	-9.5%
O=C(NCCc1ccccc1)Nc1cccc(Cl)c1	8.3%	16.9µM*	u	u	20.8%	u
Cc1cc(=O)c2c(O)c3c(O)cc(=O)c4c3c3c(cc(O)c1c23)C(C)(C)C=4O	x	x	x	x	-10.9%	x
O=C(c1nnc(Cc2ccc(Cl)cc2)o1)N1CCOCC1	0.1%	-19.3%	-1.1%	2.1%	-0.1%	-1.3%
CCc1ccc(NC(=S)N2CCC(NC(=O)C3CCCCC3)CC2)cc1	-3.2%	-0.2%	0.4%	-1.3%	x	-0.9%
CCC(=O)c1ccc(/C=C/c2nc3ccccc3n2C)o1	-2.9%	3.38µM*	0.316µM*	u	3.16µM*	0.501µM*
COC(=O)c1cccnc1-n1c(=O)c2cccnc2n(CC(=O)Nc2cccc(C(F)(F)F)c2)c1=O	x	-2.5%	x	x	-11.7%	x
CC(C)CNC(=O)CCCc1c[nH]c2ccccc12	-1.8%	-6.0%	-0.2%	-1.0%	5.4%	-0.6%
O=C(Nc1ccc(-c2nc3ccccc3s2)c(OC(=O)c2ccccc2)c1)c1ccccc1	u	u	1.41µM*	u	2.82µM*	1.58µM*
CC(C)(C)OC(=O)N1CCC(c2c(C(=O)NC3CCCCC3)cnn2-c2cccc(F)c2)CC1	x	-0.5%	x	x	x	x
O=C(Nc1ccc(F)c(Cl)c1)c1cc(S(=O)(=O)N2CCc3ccccc3C2)ccc1F	x	-2.3%	x	x	x	x
CC(=O)Nc1nc(-c2ccc3c(c2)CC(C)N3C(=O)C2CC2)c(C)s1 (centres undefined)	-7.9%	u	3.4%	8.2µM*	x	8.2%
CCOc1cccc(/C=C/c2ccc3cccc(O)c3n2)c1O	23.1µM*	5.36µM*	u	u	x	u
CN1CCN(CC(=O)N(C)c2nc(-c3ccccc3)cs2)CC1	u	15.1µM*	2.82µM*	u	-34.5%	3.98µM*
CN1C(=O)C(C(=O)Nc2ccccc2F)c2ccccc21 (centres undefined)	-1.4%	19µM*	3.4%	9.3%	8.0%	-0.1%
COc1ccc(C)cc1S(=O)(=O)N(CC(=O)Nc1ccc2c(c1)OCCO2)Cc1ccccc1	-8.0%	-4.3%	-0.7%	18.4µM*	-2.1%	-0.6%
N#C/C(=C(/O)c1ccc(F)cc1)c1nc2ccccc2s1	-2.0%	9.53µM*	2.51µM*	-6.6%	-35.4%	2.51µM*
